# High-throughput results as filed in PubChem BioAssay.
# JMJD2A Tudor: inhibitors of human JMJD2A Tudor domain. AID 504339. 390,000 compounds, 4.4% hits. O75164. AlphaScreen JMJD2A-Tudor / H3K4me3 peptide binding. Potency, µM (doses to about 114 µM), inactives show top-dose activity change, negative = inhibition, hits mostly inhibitors; also: potency is read from the fitted curve at half-maximal effect; % is scaled to controls: 0 for no effect and ±100 for the full control effect; nearly all actives have a fitted effect of over 50% in size
# HP1b chromo inh: inhibitors of HP1-beta chromodomain binding to methylated histone tails | P83916 | AlphaScreen HP1-beta / biotin-H3K9me3 peptide binding | Potency, µM (highest dose often 114 µM), for the others: at the highest dose activity change, negative = inhibition, hits mostly inhibitors | 390,000 compounds, 0.56% hits; also: potency is read from the fitted curve at half-maximal effect; nearly all actives have a fitted effect of over 70% in size
#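 AlphaScreen: HP1-beta (50 nM) preformed 30 min with biotin-H3(1-18)K9me3 peptide (50 nM) in PBS pH 7.4, 0.01% Tween-20. Compound added for 30 min at RT, then streptavidin donor/nickel chelate acceptor beads (10 ug/mL) for 30 min.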
# PI5P4Ka inh: inhibitors of human PI5P4K alpha | PI5P4Kalpha enzyme, ADP-Glo luminescence, 60 min; stronger effect = lower value | P48426 | AID 652105 | 330,000 compounds, 1.2% hits | max response, %; active = max response of -50% or lower; inconclusive = between -30% and -50%; inactive = -30% or higher; also: value at the top dose of about 77 µM; % is scaled to controls: 0 for no effect and ±100 for the full control effect
#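 Single end-point luminescence (ADP-Glo) quantified ADP from PI5P4Kalpha turnover; ATP 5 microM final, 1 h at RT, 0.1% CHAPS and 0.28 mM EGTA in HEPES pH 7.4.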
# BAZ2B block: BAZ2B (human) inhibition; Q9UIF8; 360,000 compounds, 4.4% hits; AID 504333; AlphaScreen BAZ2B-H3K14Ac peptide displacement; Potency, µM (doses to about 114 µM), for the others: at the highest dose activity change, negative = inhibition, usual class: inhibitors; also: potency is read from the fitted curve at half-maximal effect; % is scaled to controls: 0 for no effect and ±100 for the full control effect; nearly all actives have a fitted effect of over 60% in size
# Target sequence (Q9UIF8 whole entry, looked up): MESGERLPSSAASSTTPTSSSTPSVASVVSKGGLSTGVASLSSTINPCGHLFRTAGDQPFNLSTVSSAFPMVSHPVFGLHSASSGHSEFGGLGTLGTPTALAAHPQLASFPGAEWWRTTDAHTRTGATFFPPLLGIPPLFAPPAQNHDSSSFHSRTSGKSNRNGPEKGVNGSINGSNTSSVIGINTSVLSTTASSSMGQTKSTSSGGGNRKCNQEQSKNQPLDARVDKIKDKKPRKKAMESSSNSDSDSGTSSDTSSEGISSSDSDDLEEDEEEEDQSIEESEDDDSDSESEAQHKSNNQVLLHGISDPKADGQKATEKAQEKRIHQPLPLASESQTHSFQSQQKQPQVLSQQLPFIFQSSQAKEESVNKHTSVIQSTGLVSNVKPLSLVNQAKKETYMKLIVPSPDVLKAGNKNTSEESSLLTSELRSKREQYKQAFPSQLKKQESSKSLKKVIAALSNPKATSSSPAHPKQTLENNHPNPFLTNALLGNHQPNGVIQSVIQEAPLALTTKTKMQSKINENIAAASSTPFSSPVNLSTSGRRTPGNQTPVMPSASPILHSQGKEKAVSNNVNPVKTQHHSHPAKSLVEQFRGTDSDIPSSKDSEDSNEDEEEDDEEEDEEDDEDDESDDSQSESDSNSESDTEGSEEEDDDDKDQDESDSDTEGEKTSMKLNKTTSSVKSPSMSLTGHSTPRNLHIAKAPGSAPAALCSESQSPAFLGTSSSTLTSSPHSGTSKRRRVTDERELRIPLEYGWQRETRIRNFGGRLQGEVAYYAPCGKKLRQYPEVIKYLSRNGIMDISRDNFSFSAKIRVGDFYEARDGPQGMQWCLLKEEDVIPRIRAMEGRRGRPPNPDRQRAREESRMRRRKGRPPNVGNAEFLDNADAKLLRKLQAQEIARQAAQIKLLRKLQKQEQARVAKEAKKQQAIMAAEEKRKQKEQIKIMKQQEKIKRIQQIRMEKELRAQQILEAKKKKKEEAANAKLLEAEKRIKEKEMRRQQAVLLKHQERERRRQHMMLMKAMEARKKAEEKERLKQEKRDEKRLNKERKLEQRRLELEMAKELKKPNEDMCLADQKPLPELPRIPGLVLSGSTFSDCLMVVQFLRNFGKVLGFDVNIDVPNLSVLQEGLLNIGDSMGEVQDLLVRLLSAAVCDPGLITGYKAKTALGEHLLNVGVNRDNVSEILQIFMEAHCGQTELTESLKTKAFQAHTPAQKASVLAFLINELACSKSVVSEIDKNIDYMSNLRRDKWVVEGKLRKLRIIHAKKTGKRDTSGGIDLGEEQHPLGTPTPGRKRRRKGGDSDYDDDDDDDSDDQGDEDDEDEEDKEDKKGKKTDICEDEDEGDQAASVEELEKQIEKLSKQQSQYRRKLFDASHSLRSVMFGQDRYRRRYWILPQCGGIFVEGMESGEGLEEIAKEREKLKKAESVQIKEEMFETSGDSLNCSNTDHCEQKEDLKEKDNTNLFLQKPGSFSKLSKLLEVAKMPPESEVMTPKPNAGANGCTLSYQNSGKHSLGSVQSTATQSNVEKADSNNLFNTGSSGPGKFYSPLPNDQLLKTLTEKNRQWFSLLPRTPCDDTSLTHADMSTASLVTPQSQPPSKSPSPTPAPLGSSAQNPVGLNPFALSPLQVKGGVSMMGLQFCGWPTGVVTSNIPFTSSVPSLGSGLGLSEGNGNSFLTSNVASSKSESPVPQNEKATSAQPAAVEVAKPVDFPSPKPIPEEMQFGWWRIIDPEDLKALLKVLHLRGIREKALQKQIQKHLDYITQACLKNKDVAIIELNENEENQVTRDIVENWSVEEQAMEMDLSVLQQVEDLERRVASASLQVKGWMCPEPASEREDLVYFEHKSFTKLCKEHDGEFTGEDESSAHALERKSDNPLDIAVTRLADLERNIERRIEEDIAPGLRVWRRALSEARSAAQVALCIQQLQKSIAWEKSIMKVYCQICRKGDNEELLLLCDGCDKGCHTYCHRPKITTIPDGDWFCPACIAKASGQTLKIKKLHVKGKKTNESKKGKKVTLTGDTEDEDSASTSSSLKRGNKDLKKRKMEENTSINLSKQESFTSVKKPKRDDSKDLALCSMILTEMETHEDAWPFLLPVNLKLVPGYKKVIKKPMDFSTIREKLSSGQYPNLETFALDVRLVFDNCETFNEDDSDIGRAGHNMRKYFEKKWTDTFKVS
#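 AlphaScreen displacement: compounds (up to 110uM) incubated 30 min at room temperature with a preformed 50 nM BAZ2B/50 nM biotinylated H3K14Ac peptide complex in PBS pH 7.4 with Tween-20. Donor and acceptor beads at 10 ug/mL final added, 20 min light-protected before reading.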
# G9a inh: blocks human histone lysine methyltransferase G9a | Q96KQ7 | Potency, µM (highest dose often 102 µM), for the others: top-dose activity, negative = inhibition, actives largely listed as inhibitors | 350,000 compounds, 8.8% hits | G9a H3K9 monomethylation, AlphaScreen, 2 h; also: potency is read from the fitted curve at half-maximal effect; % is scaled to controls: 0 for no effect and ±100 for the full control effect; nearly all actives have a fitted effect of over 75% in size
#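 Signal arises when biotinylated H3K9 peptide, once monomethylated, bridges streptavidin donor and antibody-captured acceptor beads. Enzyme at 20 nM was preincubated 15 min with test compounds; peptide 500 nM and SAM 20 uM then reacted for 2 h.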
# L3MBTL1 inh: L3MBTL1 (human) inhibition | Q9Y468 | AlphaScreen L3MBTL1–H3K9me1 peptide binding | Potency, µM (top dose mostly 57.1 µM), for inactives: at the top dose activity, negative = inhibition, actives largely listed as inhibitors | 230,000 compounds, 0.66% hits | AID 485360; also: potency is read from the fitted curve at half-maximal effect; % is scaled to controls: 0 for no effect and ±100 for the full control effect; nearly all actives have a fitted effect of over 60% in size
#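 First, the protein-peptide complex forms for 30 min at room temperature (L3MBTL1 50 nM, biotinylated H3K9me1 peptide 75 nM). Next, compounds are pin-transferred and incubated 30 min. Finally, AlphaScreen beads are added and read after 30 min.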
# Active calls of the source: *; ? = inconclusive; . = not tested or not shown; [ ] = another dose, or the depositor's remark. Most compounds without a hit are left out; they make up all but 11% or so of the library. Unless noted, calls follow the shape of the dose curve; as a rule, active = well fitted inhibition curve with a large enough effect; inconclusive = small, poorly fitted or top-dose-only effect; inactive = no such curve, though single readings can be large or run the other way.
SMILES,JMJD2A Tudor,HP1b chromo inh,PI5P4Ka inh,BAZ2B block,G9a inh,L3MBTL1 inh
CC(Sc1nc2ccccc2s1)C(=O)c1c(N)n(C)c(=O)n(C)c1=O (stereo not given),-5%,41%,4,-16%,?,1%
Cc1c(Cc2ccccc2)sc(NC(=O)Cc2ccccc2)c1C(N)=O,-31%,-52%,-28,.,.,.
Cc1ccc(S(=O)(=O)/N=C2/NC(=O)/C(=C/c3ccccc3)S2)cc1,-19%,10%,-5,?,50µM*,-8%
Cc1cccc(NC(=O)CC2(CC(=O)O)CCCC2)c1,-5%,19%,1,9%,20%,.
Cc1nc(N)sc1N=Nc1ccc(Br)cc1,?,-33%,.,25µM*,?,.
COc1cccc(/C=N/Nc2ccc(S(=O)(=O)O)cc2)c1O,-15%,27%,.,?,2.2µM*,-20%
C#CCOCCOCCOCCNc1nc(N2CCN(C(=O)[C@H](CCC(=O)O)n3cc(C(N)CO)nn3)CC2)nc(N2CCN(C(=O)[C@H](Cc3ccc(O)cc3)n3cc(C(N)CC(C)C)nn3)CC2)n1 (stereo not given in full),.,.,.,32µM*,?,-25%
COc1ccc(-c2ccc(C3C4C=CCC(C)C4C(=O)N3Cc3ccccc3)c(F)c2)cc1C (stereo not given),-33%,27%,.,.,.,.
COc1cc(CNCCSc2nnnn2C)ccc1OCc1ccc(C)cc1,-7%,36%,.,?,-1%[59 µM],.
Cc1oc2ncn(C)c(=O)c2c1C(=O)N(C)c1ccccc1F,0%,47%,.,13%[57.1 µM],3%[59 µM],.
O=c1c2ccccc2cnn1Cc1n[nH]c(=S)n1-c1ccc(Cl)cc1,22µM*,20%,-11,-8%,1.8µM*,9%
C=CCNC(=S)Nc1c(C(=O)OC)[nH]c2cc(OC)ccc12,?,34%,0,-22%,11µM*,-5%
O=C(O)c1ccccc1C=NNc1ccccn1,28µM*,10%,-1,.,.,.
CCc1nnc(N/N=C/c2cc(C)c(C)cc2C)n1N,-12%,40%,6,1%,79µM*,-6%
CN1/C(=C\C=C2/C(=O)Oc3ccccc3C2=O)C(C)(C)c2ccccc21,3%,-1%,-4,?,?,-11%
CCOc1ccc(-c2cc(C(=O)Oc3ccc(C#N)cc3)no2)cc1,6%,65%,.,3%,-4%[59 µM],.
COc1cccc(CNc2cccc3cccnc23)c1O,45µM*,-7%,.,?,?,-10%
O=C(O)c1cccc2c1-c1ccccc1/C2=N\Nc1ccccc1,?,22%,-5,-31%,50µM*,.
CCc1nnc(NC(=O)CN2CCOCC2)s1,?,-3%,.,6%,-24%,6%
COc1ccc(-c2ccc(OC)c(C3C4C=CCCC4(C)C(=O)N3Cc3ccccc3)c2)cc1 (stereo not given),-34%,3%,.,.,.,.
O=C(NCc1cccnc1)c1nn(-c2ccc(F)cc2)nc1CO,-16%,22%,.,-9%,3%[59 µM],.
CCCNC(=O)C1(C)CCN(C(=O)c2cc(C)nn2C(C)(C)C)C1 (stereo not given),.,.,5,.,.,.
CCOC(=O)C1CCCN(C(=O)COc2ccccc2O)C1 (stereo not given),12%,34%,-1,10%,0%,.
CCOC(=O)c1ccc(N2C(=O)c3[nH]nc(-c4ccc(OC)cc4)c3C2c2cccc(O)c2)cc1 (stereo not given),-29%,28%,.,.,-20%[59 µM],.
COc1cc(/C=N/N2C(C)CCCC2C)cc(Br)c1O (stereo not given),-31%,-16%,4,.,?,0%
SMILES,JMJD2A Tudor,HP1b chromo inh,PI5P4Ka inh,BAZ2B block,G9a inh,L3MBTL1 inh
Cc1ccc(SCC(CC(C)C)N2CCN(C)CCC2=O)cc1 (stereo not given),-12%,10%,.,.,.,.
O=C(CSc1ncccn1)Nc1ccc(Cl)c(S(=O)(=O)N2CCOCC2)c1,-7%,26%,-5,.,.,-4%
Cc1ccc(C)c(N2CCN(CCCNC(=O)c3ccc4nc(CCc5ccccc5)oc4c3)CC2)c1,?,-10%[57 µM],.,?,?,.
C/C=C/C(=O)OCC(=O)Nc1ccc(OC)c(OC)c1,9%,30%,0,50µM*,-28%,-11%
CSc1nnc2c(n1)c(C)nn2-c1cccc(C)c1,?,-35%,0,28µM*,10µM*,?
O=C1CSC(=S)N1/N=C/c1ccc(C(F)(F)F)cc1,-31%,12%,?,-15%,79µM*,.
COC(=O)CN1C(C(=O)c2ccccc2)=C(OC(=O)c2ccccc2)c2ccccc2S1(=O)=O,?,-23%,.,?,-20%[59 µM],.
O=C(NNc1ccccc1[N+](=O)[O-])Nc1ccc(F)cc1,-17%,7%,4,-33%,3.5µM*,3%
CCOc1ccc(NCc2cccn2-c2nnc(N3CCC(C(=O)NCCCN4C(C)CCCC4C)CC3)s2)cc1 (stereo not given),56µM*,-21%,0,40µM*,40µM*,.
CCOc1ccc(N(CC)S(=O)(=O)N2CCCC(C(=O)Nc3ccc(OC)c(Cl)c3)C2)cc1 (stereo not given),-13%,37%,.,-12%,1%[59 µM],.
Cc1n(-c2ccccc2)c2ccc(Cl)cc2[n+]1CCO,?,-20%,-4,-17%,8.9µM*,8%
O=C(Nc1ccccc1)c1cc(C2CCCCN2S(=O)(=O)Cc2cccc(C(F)(F)F)c2)on1 (stereo not given),.,.,4,.,.,.
CCC(=O)NC(c1ccccc1OC)c1ccc2cccnc2c1O (stereo not given),56µM*,19%,.,25µM*,0%[59 µM],?
